# According to PubChem BioAssay (NCATS):
# Records with an inconclusive call do not appear. The source made the active and inactive calls. Calls follow the shape of the dose curve; as a rule, active = well fitted inhibition curve with a large enough effect; inconclusive = small, poorly fitted or top-dose-only effect; inactive = flat fitted curve, though single readings scatter.
# Target: Calcium and integrin-binding protein 1 (Homo sapiens) (UniProt Q99828)
# Test: Primary qHTS for Identification of Calcium Integrin Binding Protein 1 (CIB1) Competitor (AID 1508620);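 also: GST tagged CIB1 binding a fluorescein labelled alphaIIb integrin peptide tracer; top concentration of the series differs between compounds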
# Details: CIB1-GST / FITC-alphaIIb peptide fluorescence polarization; series mostly up to 114 µM; activity change, negative = inhibition: at the top concentration
# How it was run: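 CIB1-GST (1 uM final) and compound incubated 15 min at room temperature before adding FITC-alphaIIb peptide tracer (100 nM final). Competition for binding read by fluorescence polarization (ex 480, em 540) after another 15 min at room temperature.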
# % is scaled to controls: 0 for no effect and ±100 for the full control effect.
# Calcium and integrin-binding protein 1 (Homo sapiens), sequence (Q99828 whole entry, looked up): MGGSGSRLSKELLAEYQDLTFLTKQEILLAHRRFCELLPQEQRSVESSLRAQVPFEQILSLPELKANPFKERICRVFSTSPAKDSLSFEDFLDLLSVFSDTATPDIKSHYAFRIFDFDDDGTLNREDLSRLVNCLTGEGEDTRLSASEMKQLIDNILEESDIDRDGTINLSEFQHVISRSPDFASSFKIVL
SMILES,"activity change, negative = inhibition",Potency
Nc1ccc2c(=O)n3nc(Nc4ccc5c(c4)CCC5)sc3nc2c1,-16.4% (inactive),–
C=CCNc1oc(-c2cccs2)nc1C#N,-7.31% (inactive),–
Cc1cccc(CNc2ccnc(-c3cccc4ccccc34)n2)c1,-0.406% (inactive),–
N#Cc1c(-c2ccc(O)cc2)no[n+]1[O-],4.25% (inactive),–
N=c1c2c(ccn1Cc1ccccc1)Oc1ccc3ccccc3c1C2c1ccccc1 (stereo not given),9.47% (inactive),–
O=C(NCCc1nc2ccccc2[nH]1)C1CCCCC1,1.31% (inactive),–
COc1ccccc1-c1nnc2n1N=C(c1ccc(OC(F)F)c(OCC3CC3)c1)CS2,1.36% (inactive),–
Cc1cccc(-n2cnc3cc(C(=O)N4CCCCC4)ccc32)c1,-1.74% (inactive),–
COc1ccc(C2Nc3ccccc3C(=O)N2Cc2ccccc2Cl)cc1COc1ccc(NC(C)=O)cc1 (stereo not given),6.11% (inactive),–
O=C(Nc1ccc(Cl)c(Cl)c1)Nc1cccc(-c2ccncc2)n1,6.27% (inactive),–
CCCN1CCN(c2cccc(Nc3nn4c(=O)c5ccccc5nc4s3)c2)CC1,–,inactive
COc1ccc(-c2ccc(NC(=O)c3cccs3)cn2)cc1,0.114% (inactive),–
COc1ccccc1N1C(=O)c2ccccc2C1=O,0.214% (inactive),–
COc1cccc(Cn2ncc3c4sc(B(O)O)cc4n(C)c3c2=O)c1,-10.8% (inactive),–
O=C(NCCc1ccc2c(c1)OCO2)c1cc2sccc2[nH]1,2.97% (inactive),–
CCCCCNc1oc(-c2cccc3ccccc23)nc1C#N,2.34% (inactive),–
COc1cc(Nc2nc(-c3ccncc3)nc3ccccc23)ccc1Cl,4.16% (inactive),–
COc1ccc(C2Nc3ccccc3C(=O)N2Cc2ccco2)cc1COc1ccc(N)cc1 (stereo not given),-18.7% (inactive),–
Cc1ccc(NS(=O)(=O)c2ccc3c(c2)CC(=O)N3C)cc1C,3.74% (inactive),–
N#CN1CCC(NS(=O)(=O)c2ccc(F)cc2)CC1,1.09% (inactive),–

SMILES,"activity change, negative = inhibition",Potency
COc1cccc(CNc2ccc(S(=O)(=O)Nc3nc(C)cs3)cc2)c1O,-8.75% (inactive),–
N#Cc1ccc(C(=O)NCC(=O)OC(C(=O)Nc2cc(C(F)(F)F)ccc2Cl)c2ccccc2)cc1 (stereo not given),-0.952% (inactive),–
COc1ccc(C2=Nn3c(nnc3-c3ccc(OC)cc3OC)SC2)c(OC)c1,-0.296% (inactive),–
Cc1cc(C)nc(NC(=S)N2CCN(c3nccc4ccccc34)CC2)c1,-7.65% (inactive),–
COc1ccc2oc(NC3=NC(c4[nH]ncc4Cl)C4=C(CCCC4=O)N3)nc2c1 (stereo not given),1.18% (inactive),–
CCOc1ccc(CCNC(=O)c2ccnn2Cc2cccc(C)c2)cc1OCC,-2.12% (inactive),–
COc1ccc(C2Nc3ccccc3C(=O)N2Cc2ccc(C(F)(F)F)cc2)cc1COc1ccc(NC(C)=O)cc1 (stereo not given),1.78% (inactive),–
COc1ccc(C2=Nn3c(nnc3-c3ccccc3OC)SC2)cc1,-5.97% (inactive),–
COc1cc(NC(=S)N2CCN(c3cccc(C(F)(F)F)c3)CC2)nc2ccccc12,-7.81% (inactive),–
Cc1ccc(OCCn2c(CCNC(=O)c3ccccc3[N+](=O)[O-])nc3ccccc32)cc1,7.44% (inactive),–
Cc1ccc(N[S+](=O)([O-])c2cc3c(cc2NC2CC2)NC(=O)CC3)cc1C,-7.22% (inactive),–
Cc1ccnc(NC(=S)N2CCN(c3ccc(C(F)(F)F)cc3)CC2)c1,-13% (inactive),–
FC(F)(F)c1cccc(N2CCN(C(=S)Nc3ncnc4ccccc34)CC2)c1,12.6% (inactive),–
CC(=O)Nc1ccc(OCc2cccc(C3Nc4ccccc4C(=O)N3Cc3ccco3)c2)cc1 (stereo not given),-12.4% (inactive),–
Oc1cccc2cc(-c3ccccc3)cnc12,-6.33% (inactive),–
Cc1cnc(-c2ccccc2C(C)C)nc1NCc1ccc(C(N)=O)cc1,2.75% (inactive),–
Cc1c(C(=O)O)[nH]c2c1C(=O)CCC2,-1.6% (inactive),–
O=C1CCCC2=C1C(c1[nH]ncc1Cl)N=C(c1nc3ccccc3o1)N2 (stereo not given),-11.5% (inactive),–
Cc1cc(NC(=O)Nc2nnc(-c3cccnc3)s2)ccc1Br,3.98% (inactive),–
COc1ccc(CNc2ccc(S(=O)(=O)Nc3nccs3)cc2)cc1O,-6.48% (inactive),–
